From PubChem BioAssay
Bim-Bcl-XL = inhibitors of Bim-Bcl-XL interaction, human; Q07817; Bim peptide-Bcl-XL binding, bead flow cytometry, fluorescence; inhibition, % at 10 µM; 0.04% of 190,000 active
Bcl-W Bim block = human Bim-Bcl-W interaction inhibition | 0.02% of 190,000 active | AID 952 | Q92843 | inhibition, % at 10 µM | bead-based flow cytometry, Bim peptide-Bcl-W binding;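 further: 0% = bound tracer without compound and 100% = peptide blocker; higher means less fluorescent Bim peptide bound to Bcl-W beads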
Bcl-B Bim block = inhibitors of Bim-Bcl-B interaction, human; 0.073% of 190,000 active; Q9HD36; bead-based flow cytometry, Bim peptide-Bcl-B binding; AID 951; inhibition, % at 10 µM;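 further: 0% = tracer peptide without compound and 100% = reference inhibitor peptide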
Target sequence (Q9HD36 whole entry, looked up): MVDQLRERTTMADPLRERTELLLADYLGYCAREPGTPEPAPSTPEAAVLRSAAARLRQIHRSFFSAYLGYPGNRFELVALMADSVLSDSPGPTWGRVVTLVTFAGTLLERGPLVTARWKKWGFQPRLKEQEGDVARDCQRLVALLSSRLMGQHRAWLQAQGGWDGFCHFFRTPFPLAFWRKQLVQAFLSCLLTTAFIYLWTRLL
Bcl-2 Bim block = human Bim-Bcl-2 interaction inhibition; 0.06% of 190,000 active; P10415; Bead-based flow cytometry, Bim peptide-Bcl-2 binding; inhibition, % at 10 µM; in the data active means inhibition above about 40%;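 further: 0% = no compound wells with probe peptide and 100% = reference peptide inhibitor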
Target sequence (P10415 whole entry, looked up): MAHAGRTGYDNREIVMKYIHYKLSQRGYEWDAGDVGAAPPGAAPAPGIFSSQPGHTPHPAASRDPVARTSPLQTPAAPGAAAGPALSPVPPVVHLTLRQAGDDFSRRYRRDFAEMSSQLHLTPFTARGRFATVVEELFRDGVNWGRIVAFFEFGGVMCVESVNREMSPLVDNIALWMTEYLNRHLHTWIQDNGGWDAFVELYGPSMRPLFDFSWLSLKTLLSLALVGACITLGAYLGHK
Wee1 degr inh = human Wee1 degradation inhibition, primary screen. P30291. HeLa Luc-Wee1K328M stability, luciferase luminescence; 100% = proteasome inhibitor MG132 effect. reporter increase, % at 5 µM. 1.2% of 220,000 active. AID 1321;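 active means activation above the mean of all tested compounds plus 3 SD, set per screening run, cut at about 8.8% in these data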;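 further: cells exposed to compound for 20 h before luminescence read; 0% = DMSO alone and 100% = MG132 at 30 µM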
Bim-Bfl-1 = disrupts Bim binding to human Bfl-1 | Q16548 | Bead-based flow cytometry, Bim-Bfl-1 binding inhibition | inhibition, % at 10 µM | 0.12% of 190,000 active | AID 1008;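 further: 0% = wells without compound plus tracer and 100% = blocker peptide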
The depositor's hits bear a star; nt = no result given. Rows were chosen to be rich in hits. Some 1.4% of all compounds tested hit in one or more screens of this group. Unless noted, no stated cut-off is given here; in the data, active means inhibition above about 40%.

SMILES	Bim-Bcl-XL	Bcl-W Bim block	Bcl-B Bim block	Bcl-2 Bim block	Wee1 degr inh	Bim-Bfl-1
CCOc1ccc(C(=O)Nc2nc3ccccc3[nH]2)cc1OCC	-1	0	-8	-1	9.3*	-13
CCOC(=O)N1CCN(C(=O)Cn2cc3c(n2)CCCC3)CC1	0	0	0	-1	11*	3
O=C(CSc1ncn[nH]1)N1CCN(S(=O)(=O)c2ccccc2)CC1	-4	0	-3	-3	11*	-8
O=C(/C=C/c1c(F)cccc1Cl)c1ccc(O)cc1	nt	nt	nt	nt	11*	nt
O=c1oc2ccccc2cc1NCc1ccccc1O	-5	1	-6	-11	8.9*	-9
CCCN=C1N/C(=C\c2ccco2)C(=O)N1c1ccccc1	1	0	-3	0	0	-1
CCc1ccc(C2c3[nH]c4ccccc4c3CCN2C(=O)CN2CCN(CC)CC2)cc1 (stereo not drawn)	-6	-3	-1	-2	-2	4
CCCN(CCC)CCCNC(=O)CS(=O)Cc1nc(-c2ccc(OC)c(OC)c2)oc1C (stereo not drawn)	-1	-2	8	7	0	1
O=C(O)CCCCCN1C(=O)CSC1=S	-2	-2	-5	-8	-4	-10
C=CCC(C(=O)OC)(C(=O)OC)c1ccccc1[N+](=O)[O-]	-3	1	-1	-2	-4	-8
O=C1NC(=Nc2ccc(Cl)cc2)SC1Cc1cc(Cl)ccc1Cl (stereo not drawn)	-10	-7	-8	-5	9.0*	0
Cn1c(=O)n(C)c2cc(S(=O)(=O)O)ccc21	-2	0	-4	-2	9.0*	-1
CCn1c(=S)[nH]c2scc(-c3cccs3)c2c1=O	-5	-2	-27	0	-2	0
C/C(=C\c1ccccc1)C(=O)Nc1nccs1	-3	0	3	-4	-1	3
O=C(NC1=C(Nc2ccc(Cl)cc2)C(=O)c2ccccc2C1=O)c1ccccc1	-10	1	-6	9	-1	32
Nc1ccc(-c2nc3cc([N+](=O)[O-])ccc3o2)cc1	nt	nt	nt	nt	2	nt
CC(C)N1CCN(Cc2cccn2-c2cccnc2)CC1CCO (stereo not drawn)	-5	-1	-3	-2	9.6*	-6
Cc1ccc(C)c(N(CC(=O)NC2CCCC2)C(=O)CCCC(=O)Nc2ccccn2)c1	-2	-4	-7	-5	8.9*	-6
O=C(COc1ccc(Cl)cc1Cl)OCn1nnc2ccccc2c1=O	-9	-8	0	2	-1	-1
CCN(CC)C(=O)C1CCCN(c2ncnc3c2cnn3-c2cccc(C)c2)C1 (stereo not drawn)	1	6	-1	-5	1	-12
O=c1[nH]c(SCc2nc3ccccc3n2Cc2ccccc2)nc2ccccc12	-6	-4	-1	0	-1	-2
C=CCOC(=O)C1C(=O)CC(C)(O)C(C(=O)OCC=C)C1c1ccc(N(C)C)cc1 (stereo not drawn)	-4	0	-4	-2	1	-2
COc1cccc(NC(=O)CN(C)CC(=O)NC(C)c2ccccc2)c1 (stereo not drawn)	nt	nt	nt	nt	8.9*	nt
CC(=O)c1c(C)[nH]c(C(=O)OC(C)C(=O)Nc2cc(S(=O)(=O)N3CCCCC3)ccc2Cl)c1C (stereo not drawn)	0	3	3	3	0	2
O=C(O)c1ccc(-c2nc(-c3ccccc3)cs2)cc1	0	2	-5	-4	9.6*	-11
SMILES	Bim-Bcl-XL	Bcl-W Bim block	Bcl-B Bim block	Bcl-2 Bim block	Wee1 degr inh	Bim-Bfl-1
CC(C)CNC(=S)NC(=O)c1ccc(F)cc1	-3	-1	-4	-3	9.1*	-2
Cc1ccc(NC(=O)C23CCC(C)(C(=O)[C@H]2Br)C3(C)C)cc1 (stereo partly drawn)	nt	nt	nt	nt	10*	nt
COc1cccc2c1C(=O)c1c(O)c3c(c(O)c1C2=O)C[C@@](O)(C(=O)CO)C[C@@H]3O[C@H]1C[C@H](N)[C@H](O)[C@H](C)O1	57*	59*	86*	54*	-3	60*
COc1ccc(NC(C)(C)c2nnnn2-c2c(C)cccc2C)cc1	nt	nt	nt	nt	3	nt
CC1=Nc2cccc([N+](=O)[O-])c2NC(=O)C1	0	-1	0	0	15*	0
COc1ccccc1Cn1nnc2c(=O)[nH]c(C3CCN(C(=O)c4ccc(F)cc4)CC3)nc21	2	5	57*	-1	-4	-1
CS(=O)(=O)N(CC(=O)NCc1ccncc1)c1ccc(F)c(Cl)c1	-5	-2	-3	-2	-1	-4
CSc1sc(-c2ccnc(=S)[nH]2)c(-c2ccccc2)c1C#N	nt	nt	nt	nt	9.8*	nt
CCCCN(CCCNC(=O)C1CCN(S(=O)(=O)CC)CC1)c1ccccc1	-3	-5	-3	-1	0	-6
O=C1NCCN1C(=O)c1cccc(Cl)c1	-1	1	-4	0	12*	-13
CCSc1nnc2n1C(C)(C)Cc1ccccc1-2	-4	-4	-3	0	3	0
CC(=O)Nc1ccc(NC(=O)[C@@H]2CCCN2S(=O)(=O)c2ccc3c(c2)OCCO3)cc1	0	0	-2	1	0	-4
Cc1cc(=O)[nH]c(-c2ccccc2OC(F)(F)F)n1	nt	nt	nt	nt	0	nt
Cc1c(N=C2C=CC(=O)c3ccccc32)c(=O)n(-c2ccccc2)n1C	2	10	-12	16	-1	53*
Cc1ccc[n+](CC(=O)Nc2nc3ccccc3s2)c1	-3	0	-1	-2	-2	-10
COc1ccc(CCNC(=O)CCCCCNc2nc(=S)[nH]c3ccccc23)cc1OC	-2	-1	-15	-3	10*	6
COc1ccc2c(c1O)-c1ccccc1CCN(C)C2	0	1	3	-5	2	8
COc1ccc(/C=C2\C(=O)c3ccccc3OC2c2ccccc2)cc1 (stereo not drawn)	nt	nt	nt	nt	10*	nt
CCOc1ccc(/C=C/C(=O)c2ccccc2)cc1	nt	nt	nt	nt	6	nt
CCc1ccc(-c2ccc(SCc3ccccn3)nn2)cc1	-5	-4	-6	0	9.1*	-5
Cn1c(=O)c2c(O)c([N+](=O)[O-])c(=O)n(C)c2n(C)c1=O	nt	nt	nt	nt	-3	nt
Cc1nn(-c2ccccc2)c(Cl)c1/C=C1\SC(=S)N(C)C1=O	-7	-2	-8	-1	15*	1
O=C(NC(=S)Nc1ccccc1F)c1ccc(Br)o1	-2	0	-4	-1	11*	-5
O=C(Nc1c(C(=O)O)oc2ccc(Br)cc12)c1ccccc1	-14	-5	-5	-9	13*	-14
CN(C)c1ccc(C(=O)OCC(=O)c2cccs2)cc1	-4	-16	-20	-18	9.0*	-8
